Hits are enriched below; roughly 28% of the tested compounds scored in any of these assays.
PLK1 inh: blocks human PLK1 kinase activity; P53350; recombinant PLK1 kinase, TR-FRET peptide phosphorylation; inhibition, % at 10 µM; 97,000 tested, 0.53% active; AID 619;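 active means inhibition of 50% or more in the single-concentration screen; inactive means inhibition below 50%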
CYP2C19 act: activators of human cytochrome P450 2C19. P33261. recombinant CYP2C19, luciferin-H EGE luminescence; active compounds read high; 0 = fully inhibited enzyme, 1 = untreated enzyme. activation factor at 5 µM. 96,000 tested, under 10 active. AID 1025;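 active means activation factor of at least 2 at 5 µM in the primary screen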
CYP2C19 inhib: inhibitors of human CYP2C19. 96,000 tested, 21% active. inhibition, % at 5 µM. AID 778. CYP2C19 Supersomes, luciferin-H EGE luminescence, 30 min. P33261;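 active means CYP2C19 inhibition above a set limit at 5 µM in the primary screen, cut at about 50% in these data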
Plk1 PBD FP: blocks phosphopeptide binding to human Plk1 polo box domain; AID 693; inhibition, %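 (tested at about 20 µM)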; P53350; Plk1 PBD phosphopeptide binding, fluorescence polarization; 97,000 tested, 0.13% active; in the data active means inhibition above about 34%, passing the limit was not always enough
CYP2C9 activ: increases human cytochrome P450 2C9 activity; P11712; recombinant CYP2C9, luciferin-H conversion, luminescence; active compounds read high; factor 1 = untreated enzyme, 0 = blocked; activation factor at 5 µM; 96,000 tested, 1.4% active; AID 1024;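 active means activation factor of 2 or more for CYP2C9 at a 5 µM dose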
Target sequence (P11712 whole entry, looked up): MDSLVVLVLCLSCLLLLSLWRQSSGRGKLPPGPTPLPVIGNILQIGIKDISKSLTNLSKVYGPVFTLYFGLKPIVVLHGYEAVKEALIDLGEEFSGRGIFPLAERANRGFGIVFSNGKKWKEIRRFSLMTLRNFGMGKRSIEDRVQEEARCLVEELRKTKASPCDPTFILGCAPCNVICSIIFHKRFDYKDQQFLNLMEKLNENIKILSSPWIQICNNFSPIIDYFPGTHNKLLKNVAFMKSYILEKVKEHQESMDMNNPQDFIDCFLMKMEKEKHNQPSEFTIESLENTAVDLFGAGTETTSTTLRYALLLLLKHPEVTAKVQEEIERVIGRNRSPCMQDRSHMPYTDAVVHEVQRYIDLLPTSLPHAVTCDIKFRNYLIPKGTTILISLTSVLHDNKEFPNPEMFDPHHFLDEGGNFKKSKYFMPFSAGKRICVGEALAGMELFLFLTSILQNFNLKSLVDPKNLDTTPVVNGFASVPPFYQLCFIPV
CYP2C9 inh: human CYP2C9 inhibition | P11712 | inhibition, % at 5 µM | CYP2C9 Supersomes, luciferin-H conversion, luminescence | AID 777 | 96,000 tested, 20% active;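 active means blocking of liver enzyme CYP2C9 beyond about 50% at 5 µM, limit read from the data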
Each line names hits and unclear results; the compound was inactive in the other large screens.

O=C(C1COc2ccccc2O1)N1CCCC1 (centres undefined)	none
Cc1ccc(S(=O)(=O)N2CCC(C(=O)NCc3ccccc3Cl)CC2)cc1	none
CCOc1ccc(-c2cc(CCCC(=O)NCc3ccco3)no2)cc1	none (no result: PLK1 inh, Plk1 PBD FP)
Cc1cc(C)c(S(=O)(=O)N(CC(=O)N2CCOCC2)C2CCCCC2)c(C)c1	CYP2C9 inh 75
O=S(=O)(c1ccc(Cl)cc1Br)N1CCCCC1	CYP2C19 inhib 87
Cn1c(=O)cc(SCC(=O)N2CCN(c3ccccn3)CC2)c2ccccc21	CYP2C9 inh 62
COc1ccc(NC(=O)N(CCC(C)C)C(C)c2ccccn2)c(OC)c1 (centres undefined)	none
CCCCCn1c(SCCc2ccccc2)nc2c1c(=O)[nH]c(=O)n2C	CYP2C9 inh 60.9
O=C(NCCc1ccccc1)c1ccc2c(c1)N(Cc1ccccc1)C(=O)CS2=O (centres undefined)	CYP2C9 inh 86 (no result: PLK1 inh, Plk1 PBD FP)
Cn1ncc([N+](=O)[O-])c1C(=O)Nc1ccc(-c2nc3ccccc3[nH]2)cc1	CYP2C19 inhib 62
O=C(CSc1ncn[nH]1)NCCC(c1ccccc1)c1ccccc1	CYP2C19 inhib 83, CYP2C9 inh 65
Cc1ccc(C2CC(=O)NC(SCCC(C)C)=C2C#N)cc1 (centres undefined)	CYP2C9 inh 56
COc1ccc(CNC(=O)C2CC(c3cccc(OC)c3)=NO2)cc1 (centres undefined)	none
COc1ccc2sc3ccccc3c(=O)c2c1	none
Cc1ccc(NS(=O)(=O)c2cc(C(=O)NCc3ccccn3)ccc2Cl)cc1	CYP2C19 inhib 73, CYP2C9 inh 55
O=c1sc2ccccc2n1COc1ccccc1	CYP2C19 inhib 89.0, CYP2C9 inh 58.6
CS(=O)(=O)NC1c2cccc3cccc(c23)C1N1CCOCC1 (centres undefined)	none
CCCc1nc(NCC2CCCO2)c2nnn(Cc3ccccc3)c2n1 (centres undefined)	none (no result: CYP2C19 act, CYP2C19 inhib, CYP2C9 activ, CYP2C9 inh)
O=C(CSC1=NCCS1)N1CCCCCC1	CYP2C19 inhib 57 (no result: PLK1 inh, Plk1 PBD FP)
CCOC(=O)CCNC(=O)CNC(=O)OCc1ccccc1	none
CC(=O)Nc1ccc(S(=O)(=O)Oc2cccc(N3C(=O)C4CCCCC4C3=O)c2)cc1 (centres undefined)	CYP2C9 inh 75
NCCCCCc1nnc(SCc2ccccc2Cl)o1	CYP2C19 inhib 72
CSc1cccc(NC(=O)C(C)Sc2ccc(C)cc2)c1 (centres undefined)	CYP2C19 inhib 70, CYP2C9 inh 67
O=C(NC1CCCCC1)NC1(C(=O)NCCCN2CCOCC2)CCCCC1	none
N#Cc1c(N)nc2c(c1N)CC(COc1ccccc1)O2 (centres undefined)	none
CC1CCCCN1C(=O)C12CCC(C)(/C(=N/O)C1)C2(C)C (centres undefined)	none
CCOc1ccc(-c2nn(-c3ccccc3)cc2/C=C(\C#N)S(=O)(=O)c2ccccc2)cc1C	none
CCCc1nnc(SCC(=O)N2CCCC(C)C2)n1CC1CCCO1 (centres undefined)	none
COc1ccccc1NC(=O)c1cc(S(=O)(=O)N2CCC3(CC2)OCCO3)ccc1F	none
O=C(NCc1cccnc1)C1CCN(S(=O)(=O)N2CCOCC2)CC1	none
O=C(Nc1nnc(C23CC4CC(CC(C4)C2)C3)s1)c1ccc(N2C(=O)CCC2=O)cc1	none
O=C(c1ccccc1)N1CC(COc2ccccc2)OC(c2ccco2)O1 (centres undefined)	CYP2C19 inhib 88.3
O=C(CSc1nnc2scc(-c3ccccc3)n12)N1CCCc2ccccc21	CYP2C19 inhib 61
COc1cccc(C(=O)Nc2cccc(OCC(=O)O)c2)c1	CYP2C19 inhib 70
Cc1cc(-c2ccccc2)nn1-c1nc2c(c(=O)[nH]c(=O)n2C)n1C	none (no result: PLK1 inh, Plk1 PBD FP)
CCOC(=O)CSC1=NC(=O)/C(=C\c2ccc(Cl)cc2)S1	none
Cc1ccc(C(=O)Nc2ccc3nccnc3c2)cc1	none
CCOC(=O)c1ccc(NC(=O)CCOc2ccccc2)cc1	CYP2C9 inh 55
Cc1cnn(Cc2ccccc2)c1N	none
Cc1ccc(SCc2ccc(C(=O)NCc3ccncc3)cc2)cc1	CYP2C19 inhib 82.6, CYP2C9 inh 99.2
CCOC(=O)c1ccc(NC(=O)CCc2ccc(CC)o2)cc1	CYP2C9 inh 60
C=CCOC(=O)CCC(=O)Nc1cccc2ccccc12	CYP2C19 inhib 80.3 (no result: PLK1 inh, Plk1 PBD FP)
Cc1cccc(C(=O)N2CCN(c3ccc(C(F)(F)F)cn3)CC2)c1C	CYP2C19 inhib 74
CCOC(=O)N1CCN(C(=O)CCc2c(C)nc3nc(C)nn3c2C)CC1	none
CC1=C(C(=O)OCc2ccc3c(c2)OCO3)C(c2ccccc2)NC(=O)N1 (centres undefined)	none
COC(=O)Nc1ccc(S(=O)(=O)N2CCCC(C(=O)Nc3cccnc3)C2)cc1 (centres undefined)	none
CCOc1ccc(OCC(=O)N2CCOCC2)cc1	none
COc1ccc(C(F)(F)F)cc1N/C=C\c1nnnn1-c1ccccc1	CYP2C19 inhib 65, CYP2C9 inh 71
Cc1ccc2oc(=O)c3cnn(CC(=O)NC4CCCCC4C)c3c2c1 (centres undefined)	none
COc1ccc(OC)c(-c2cn(S(=O)(=O)c3ccccc3)nc2N)c1	none
CC(C)Cc1nc2n[nH]c(N)c2c2c1CCC2	PLK1 inh 50
O=C(C1CCCN(S(=O)(=O)c2cnc[nH]2)C1)N1CCN(c2ccc(Cl)cc2)CC1 (centres undefined)	CYP2C9 inh 65.2
CCOC(=O)C(CCCOc1ccc(C)cc1)C(=O)OCC	none
COc1ccccc1CNC(=O)C1=C(C)C(=O)OC12CCC(C)CC2 (centres undefined)	CYP2C19 inhib 97.9, CYP2C9 inh 72.1
CC(=O)N1CCC(N(CCCOC(C)C)C(=O)Nc2ccc(Cl)cc2)CC1	none (no result: CYP2C19 act, CYP2C19 inhib, CYP2C9 activ, CYP2C9 inh)
COc1ccc(C2c3c(ncn(CCN4CCOCC4)c3=N)Oc3ccc4ccccc4c32)cc1OC (centres undefined)	none
CCCN(Cc1cc2cc(C)ccc2[nH]c1=O)S(C)(=O)=O	CYP2C19 inhib 88, CYP2C9 inh 73
Cc1cc(C)n(-c2ccc(C(=O)N3CCc4ccccc43)cc2)n1	CYP2C9 activ 2
CCC(CC)C(=O)Nc1nc(-c2ccc3c(c2)CCN3C(=O)C2CC2)c(C)s1	CYP2C9 inh 81
Cc1ccc(CCNC(=O)C2CCCN(S(=O)(=O)c3cnc[nH]3)C2)cc1 (centres undefined)	CYP2C19 inhib 87.1, CYP2C9 inh 77.7
CNC(=O)c1[nH]cnc1C(=O)Nc1cccc(OC)c1	CYP2C19 inhib 67
Cc1ccc(S(=O)(=O)Cn2nnnc2CN2CCCC3(CCCCC3)C2)cc1	CYP2C19 inhib 93, CYP2C9 inh 83
CCOC(=O)CSc1nnnn1-c1cc(OC)ccc1OC	CYP2C19 inhib 71, CYP2C9 inh 65
CCCCCCCOC(=O)c1ccc(OC(=O)c2cccnc2)cc1	none
CSc1ccccc1NC(=O)CSCc1ccc(Br)cc1	none
O=S(=O)(NCCc1ccccc1)c1ccc(S(=O)(=O)N2CCCCC2)cc1	none
COC(=O)Cc1cc(=O)n2[nH]c(C(F)(F)F)nc2n1	none
C=CCn1c(NCc2ccc3c(c2)OCO3)nc2ccccc21	CYP2C19 inhib 95, CYP2C9 inh 73
